{"source": "PubChem BioAssay AID624404", "about": "(Broad Institute, 2012)", "note": "Hit rate of the full screen: of about 1,800 compounds, about 710 (39%) were called active. Inconclusive results (about 28%) are left out.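 The calls were made as follows: active = luciferase signal rise whose fitted curve crosses a set activity limit at or below the top valid tested dose; inconclusive = flat fit with 30 to 70% rise, or poor fit; inactive = signal falling, flat within 30%, or crossing above top dose.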 Only a sample is shown. Results with a measured potency or affinity are listed apart.", "data": [{"assay": "luciferase activators in glycosylation-insensitive reporter cells, dose response, counter-screen for N-linked glycosylation inhibitor project, D54 LucT cells, luminescence, cherry pick (AID 624404)", "conditions": "D54 LucT luciferase reporter counterscreen, 24 h; series mostly up to 19.5 µM", "values": [{"smiles": "CN(C)c1ccc(CNC(=O)C2(C)Cc3c(-c4ccc5c(c4)OCO5)ccnc3O2)cc1", "note": "(stereo not drawn)", "outcome": "inactive"}, {"smiles": "CC1=C([N+](=O)[O-])C(c2ccccc2)C2=C(N1)c1ccccc1C2=O", "note": "(stereo not drawn)", "outcome": "inactive"}, {"smiles": "CCCCCCCCn1c2c(c(=N)c3c1CCC3)CCCC2", "outcome": "inactive"}, {"smiles": "COc1cc(/C=N\\NC(=O)c2sc(N)nc2C)cc(OC)c1OC", "outcome": "inactive"}, {"smiles": "C#CC[N+](C)(C)CCCCCCCCCCCC", "outcome": "inactive"}, {"smiles": "CCc1ccc(Nc2n[n+](-c3ccccc3)c(-c3ccc(N(CC)CC)cc3)s2)cc1", "outcome": "inactive"}, {"smiles": "CN(Cc1ccc(Cl)s1)C(=O)CCl", "outcome": "inactive"}, {"smiles": "COC(=O)CNC(c1ccccc1)c1cc(Br)ccc1NC(=O)CCN1CCOCC1", "note": "(stereo not drawn)", "outcome": "inactive"}, {"smiles": "NS(=O)(=O)c1cc(C(=O)NCCOc2ccccc2)c(Cl)cc1Cl", "outcome": "inactive"}, {"smiles": "COc1cc(/C=C/C(=O)c2ccc(Cl)s2)cc(OC)c1O", "outcome": "inactive"}, {"smiles": "COc1ccc(OC(=O)N2C/C(=C/c3ccccc3)C(=O)/C(=C\\c3ccccc3)C2)cc1", "outcome": "inactive"}, {"smiles": "COc1ccc(C=CC(=O)c2ccc(OC)c(OC)c2O)cc1OC", "outcome": "inactive"}, {"smiles": "COc1ccc(/C=C/C(=O)c2ccc3c4c(cccc24)CC3)cc1", "outcome": "inactive"}, {"smiles": "O=CC1=C(c2ccccc2)Oc2ccccc2O1", "outcome": "inactive"}, {"smiles": "Nc1nonc1-c1nc2ccccc2n1Cc1ccccc1", "outcome": "inactive"}, {"smiles": "Cc1noc2ncnc(Sc3ccc(Br)cc3)c12", "outcome": "inactive"}, {"smiles": "COc1ccc(C=CC(=O)c2c(OC)cc(OC)c(OC)c2O)cc1", "outcome": "inactive"}, {"smiles": "COc1cc(O)c(C(=O)/C=C/c2ccccc2)c(OC)c1", "outcome": "inactive"}, {"smiles": "CCOC(=O)C(=Cc1ccc(-c2ccsc2C(=O)OC)o1)C(=O)OCC", "outcome": "inactive"}, {"smiles": "Oc1cc(NCc2ccc(Cl)cc2)cc2cccnc12", "outcome": "inactive"}, {"smiles": "COc1cc(CNc2ccc(O)cc2)cc(Br)c1OCc1ccccc1", "outcome": "inactive"}, {"smiles": "CC(=O)n1cc(/C=N/NC(=O)c2sc(C)nc2C)c2ccccc21", "outcome": "inactive"}, {"smiles": "CCOc1ccc(-n2c(C)cc(C(=O)CCl)c2C)cc1", "outcome": "inactive"}, {"smiles": "COc1ccc(Nc2c3ccccc3nc3ccccc23)cc1", "outcome": "inactive"}, {"smiles": "COCCOC(=O)c1[nH]c2c(c1C)C(=O)CC(c1ccco1)C2", "note": "(stereo not drawn)", "outcome": "inactive"}, {"smiles": "CN(C)CCCNc1cc(-c2ccccc2)nc2cc(-c3cccc(F)c3)nn12", "outcome": "inactive"}, {"smiles": "CCCCCC[n+]1ccccc1/C=C/c1ccc(N(C)C)cc1", "outcome": "inactive"}, {"smiles": "CCN(CC)S(=O)(=O)c1ccc(-c2nnc(SCC(=O)N3CCc4ccccc43)o2)cc1", "outcome": "inactive"}, {"smiles": "O=C(c1ccc(Cl)cc1)C(CN1CCCCC1)c1ccccc1", "note": "(stereo not drawn)", "outcome": "inactive"}, {"smiles": "Cc1ccc(Oc2ccc(S(=O)(=O)N3CCOCC3)cc2C(N)=O)c(-n2nc3ccccc3n2)c1", "outcome": "inactive"}, {"smiles": "Nc1ccc2nc(-c3ccccc3)c(-c3ccccc3)nc2c1", "outcome": "inactive"}, {"smiles": "O=S(=O)(Nc1cccc2cccnc12)c1ccc(S(=O)(=O)N2CCCC2)cc1", "outcome": "inactive"}, {"smiles": "COc1ccc2nc3c(cc2c1)c(NC(=O)CC(C)C)nn3CC(C)C", "outcome": "inactive"}, {"smiles": "O=C(Nc1c2ccccc2nc2ccccc12)C(Cl)(Cl)Cl", "outcome": "inactive"}, {"smiles": "CN1CC(=O)N2C(c3ccc(Cl)cc3)c3[nH]c4ccccc4c3C[C@H]2C1=O", "note": "(stereo partly drawn)", "outcome": "inactive"}, {"smiles": "COc1ccc(Cn2c(=O)c3[nH]cnc3n(-c3ccccc3C)c2=O)cc1", "outcome": "inactive"}, {"smiles": "Cc1cc(-n2c(SCC(=O)NCCC3=CCCCC3)nc3n[nH]c(C)c3c2=N)ccc1Cl", "outcome": "inactive"}, {"smiles": "CCN(CC)CCCNC(=O)CSc1c2c(nc3cc(Cl)ccc13)CCCC2", "outcome": "inactive"}, {"smiles": "CCOC(=O)c1[nH]c2ccc(F)cc2c1NC(=O)C(C)N1CCc2cc(OC)c(OC)cc2C1", "note": "(stereo not drawn)", "outcome": "inactive"}, {"smiles": "CCN(CC)c1ccc(NC(=O)CC2Oc3ccccc3NC2=O)c(C)c1", "note": "(stereo not drawn)", "outcome": "inactive"}, {"smiles": "COc1ccc(C2C3=C(COC3=O)Oc3cc4c(cc32)OCO4)cc1OC", "note": "(stereo not drawn)", "outcome": "inactive"}, {"smiles": "COc1cc(NC(=O)NCc2ccco2)ccc1-c1ccc(NC(=O)NCc2ccco2)cc1OC", "outcome": "inactive"}, {"smiles": "Cc1ccc(C)c(NC(=O)Cn2nnc(C(=O)NCc3ccco3)c2N)c1", "outcome": "inactive"}, {"smiles": "C=CCOc1ccccc1C(=O)/C=C1/C(=O)Nc2ccccc21", "outcome": "inactive"}, {"smiles": "c1cnc2nc3c4ccccc4c4ccccc4c3nc2c1", "outcome": "inactive"}, {"smiles": "Cc1cc(C)c(NC(=O)CSc2nc(COc3ccccc3)nc3ccccc23)c(C)c1", "outcome": "inactive"}, {"smiles": "Cc1ccc(C(C)C)c(OCc2nnc(SCC(=O)Nc3ncc(C)s3)n2C)c1", "outcome": "inactive"}, {"smiles": "COc1ccc(-c2nnc(SCC(=O)Nc3ncc(C)s3)n2-c2ccccc2)cc1OC", "outcome": "inactive"}, {"smiles": "CCn1c(SCC(=O)Nc2ccc(C(C)=O)cc2)nc2c([nH]c3ccccc32)c1=O", "outcome": "inactive"}, {"smiles": "COc1ccc2c(c1)c1ccc3c(c1n2C)C(=O)C=CC3=O", "outcome": "inactive"}, {"smiles": "CC1(C(=O)NCc2ccc(F)c(F)c2)Cc2c(-c3ccc4c(c3)OCO4)ccnc2O1", "note": "(stereo not drawn)", "outcome": "inactive"}, {"smiles": "O=C(N/N=C/c1cccc(Br)c1)c1ccc(N2CCCC2=O)cc1", "outcome": "inactive"}, {"smiles": "CC(=O)/C=C/c1ccccc1Oc1c(F)c(F)nc(F)c1F", "outcome": "inactive"}, {"smiles": "CC(=O)N1c2ccccc2C(=O)C1N(C)c1ccc(C)cc1", "note": "(stereo not drawn)", "outcome": "inactive"}, {"smiles": "COc1ccc(CCn2c(=N)c(C(=O)NCCN3CCOCC3)cc3c(=O)n4cccc(C)c4nc32)cc1OC", "outcome": "inactive"}, {"smiles": "COc1ccc(CCn2c(=N)c(C(=O)NCC3CCCO3)cc3c(=O)n4cccc(C)c4nc32)cc1", "note": "(stereo not drawn)", "outcome": "inactive"}, {"smiles": "COc1ccc(NC(=O)COC(=O)/C=C/C(=O)OCC(=O)Nc2ccc(OC)c(Cl)c2)cc1Cl", "outcome": "inactive"}, {"smiles": "Cn1cnc([N+](=O)[O-])c1S(=O)(=O)Oc1ccccc1", "outcome": "inactive"}, {"smiles": "CCOc1ccc(Nc2c3ccccc3nc3ccccc23)cc1", "outcome": "inactive"}, {"smiles": "CCOc1ccc(Nc2nnc(SCc3nc4ccccc4c(=O)[nH]3)s2)cc1", "outcome": "inactive"}, {"smiles": "CCN1/C(=C/c2sc(-c3ccccc3C)c[n+]2C)Sc2ccccc21", "outcome": "inactive"}, {"smiles": "O=C(CC1Sc2ccccc2NC1=O)NNc1cccc(Cl)c1Cl", "note": "(stereo not drawn)", "outcome": "inactive"}, {"smiles": "O=C(Cc1ccc(Cl)cc1)Nc1ccccc1N1CCN(C(=O)c2ccccc2)CC1", "outcome": "inactive"}, {"smiles": "CCOC(=O)c1c(NC(=O)CCl)sc(C(=O)N(CC)CC)c1C", "outcome": "inactive"}, {"smiles": "CCOC(=O)c1c(NC(C)=O)sc2c1CCC(C=O)=C2Sc1ccccc1", "outcome": "inactive"}, {"smiles": "COc1ccc([N+](=O)[O-])cc1NC(=O)CCN1CCN(CCO)CC1", "outcome": "inactive"}, {"smiles": "CNC(=O)COC(=O)c1ccccc1C(=O)c1ccc(Cl)c([N+](=O)[O-])c1", "outcome": "inactive"}, {"smiles": "CCOC(=O)c1ccc(-n2cccc2/C=C2\\NC(=O)NC2=O)cc1", "outcome": "inactive"}]}]}
